The list is not random: actives were taken first. Their share in the collection is about 3.3%.
RE007 growth inh = less growth of the S. pombe RE007 Vpr strain; S. pombe RE007 Vpr strain, BacTiter-Glo ATP luminescence, 24 h; Potency, µM (doses to about 92.2 µM), actives largely listed as inhibitors; 360,000 compounds, 0.21% hits; active = well fitted falling curve with a large enough effect; inconclusive = small, poorly fitted or top-dose-only effect; inactive = no such curve, though single readings can be large or run the other way; note: nearly all actives have a fitted effect of over 50% in size
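Fission yeast RE007 carrying one integrated HIV-1 vpr copy, seeded at OD 0.01 in PMG+AL medium with 23 nL pinned compound. Grown 24 h at 30 degrees; viability read by BacTiter-Glo luminescence after 5 min.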
NS1 function inh = influenza NS1 inhibition | Potency, µM (titrated, usually from 46.1 µM) | 270,000 compounds, 0.4% hits; calls by dose curve; note: actives are rising curves; nearly all actives have a fitted effect of over 50% in size
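Recovery from NS1-induced slow growth read by OD600 in budding yeast switched to galactose assay medium (pH 6.0, -URA) at 1:100 dilution. Compound 23 nl per well; the matching strain lacking NS1 serves as control.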
Sm TGR inh = blocks Schistosoma mansoni thioredoxin glutathione reductase | Q962Y6 | purified TGR, DTNB reduction, TNB absorbance 405 nm | Potency, µM (highest dose often 114 µM), most hits filed as inhibitors | 360,000 compounds, 3% hits | AID 485364; note: nearly all actives have a fitted effect of over 60% in size
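First, TGR (20 nM dispensed) and NADPH were mixed with compound. Second, a 15 min room-temperature incubation followed. Third, further NADPH and then DTNB were added to start the reaction. Finally, TNB absorbance was monitored kinetically.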
SARS PLpro yeast-1 = SARS-CoV PLP inhibition in yeast; S. cerevisiae expressing SARS-CoV PLpro, growth rescue; Potency, µM (titrated, usually from 32.9 µM), usual class: activators; 330,000 compounds, 0.19% hits; calls by dose curve; note: nearly all actives have a fitted effect of over 55% in size
Tb PYK inh = inhibitors of Trypanosoma brucei pyruvate kinase; Q57TT1; TbPYK enzyme, Kinase-Glo Plus ATP luminescence, 45 min; Potency, µM (series often up to 76.8 µM), usual class: inhibitors; 410,000 compounds, 0.12% hits; note: nearly all actives have a fitted effect of over 50% in size
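Glycolytic pyruvate kinase of T. brucei was incubated with substrate, test compound and 130 uM ADP for 45 minutes at room temperature. Luminescent Kinase-Glo Plus signal was measured after 10 minutes.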
LmPK inh = inhibitors of Leishmania mexicana pyruvate kinase. purified LmPK, Kinase-Glo ATP luminescence, 1 h. Potency, µM (top dose mostly 57.5 µM), actives largely listed as inhibitors. AID 1721. Q27686. 290,000 compounds, 0.37% hits
Target sequence (Q27686 whole entry, looked up): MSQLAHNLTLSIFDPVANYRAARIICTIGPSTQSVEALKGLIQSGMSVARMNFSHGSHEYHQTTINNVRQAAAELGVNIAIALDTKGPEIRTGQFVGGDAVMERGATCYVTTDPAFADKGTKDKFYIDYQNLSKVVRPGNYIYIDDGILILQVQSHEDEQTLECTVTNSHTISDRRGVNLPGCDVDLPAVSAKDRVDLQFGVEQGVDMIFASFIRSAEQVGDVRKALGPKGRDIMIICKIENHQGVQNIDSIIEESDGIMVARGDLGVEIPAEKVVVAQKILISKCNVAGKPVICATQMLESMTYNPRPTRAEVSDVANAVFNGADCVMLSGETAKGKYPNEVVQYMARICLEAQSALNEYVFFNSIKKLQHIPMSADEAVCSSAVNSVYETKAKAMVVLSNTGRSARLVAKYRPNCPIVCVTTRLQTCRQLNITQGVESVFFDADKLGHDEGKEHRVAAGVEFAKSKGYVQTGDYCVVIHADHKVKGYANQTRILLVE
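Pyruvate kinase activity monitored as ATP production (luciferase luminescence). Conditions: 0.1 nM enzyme, 0.5 mM PEP, 0.1 mM ADP, 1 h, RT; normalized against uninhibited and no-enzyme wells.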
SARS PLpro yeast-2 = Validates SARS-CoV PLpro inhibitor hits in yeast. yeast expressing SARS-CoV PLpro, growth phenotype rescue. 1,000 compounds, 19% hits. shares compounds with SARS PLpro yeast-1. calls only; call rule not given here
Of the large screens only hits and unclear results are named; the others gave an inactive call (follow-up assays come after a bar, where shown). Unless noted, calls come from the whole dose curve; as a rule, active = well fitted curve in the direction sought with a large enough effect; inconclusive = small, poorly fitted or top-dose-only effect, or another doubt; inactive = no such curve, though single readings can be large; an effect the other way counts as inactive or inconclusive.

O=C(Cn1nc(Cc2cccnc2)c2ccccc2c1=O)Nc1ccc(F)c(Cl)c1	none (no result: RE007 growth inh, NS1 function inh, SARS PLpro yeast-1, LmPK inh)
C[C@]12CC[C@@H]3c4ccc(O)cc4CC[C@H]3[C@@H]1C[C@@H](O)[C@@H]2O[C@@H]1O[C@H](C(=O)O)[C@@H](O)[C@H](O)[C@H]1O	Sm TGR inh inconclusive, SARS PLpro yeast-1 inconclusive | SARS PLpro yeast-2 inactive
Nc1nonc1C(=O)N/N=C/c1ccc(Br)o1	none
CCCCCC1Nc2cc(C(F)(F)F)c(S(N)(=O)=O)cc2S(=O)(=O)N1 (configuration not stated)	none (no result: RE007 growth inh, NS1 function inh, Sm TGR inh, SARS PLpro yeast-1, LmPK inh)
C=CCc1cc(OC)ccc1OCCN(C)Cc1ccccc1	SARS PLpro yeast-1 inconclusive | SARS PLpro yeast-2 inactive
Cc1csc2nc(-c3ccc(NS(=O)(=O)c4cc(F)ccc4F)cc3)cn12	none (no result: RE007 growth inh, NS1 function inh, SARS PLpro yeast-1, LmPK inh)
CC(C)OCCCN1C(=O)c2[nH]nc(-c3ccccc3O)c2C1c1ccc(OCc2ccccc2)cc1 (configuration not stated)	none (no result: RE007 growth inh, NS1 function inh, SARS PLpro yeast-1, LmPK inh)
C#Cc1ccc([C@@H]2C=C(C(=O)NCc3ccccc3)O[C@H](OCc3ccc(CO)cc3)C2)cc1	Sm TGR inh inconclusive
Cc1ccc(C(=O)CNc2ccc(C)c(Cl)c2)cc1	SARS PLpro yeast-1 inconclusive | SARS PLpro yeast-2 inconclusive
NC(=O)C1=C[C@H](c2ccccc2)C[C@H](OCc2ccc(CO)cc2)O1	Sm TGR inh inconclusive
Cc1nc(N/N=C\c2ccc3c(c2)OCO3)sc1C	SARS PLpro yeast-1 7.1µM | SARS PLpro yeast-2 active
COc1cc(-c2noc(-c3ccc(NCc4ccco4)c([N+](=O)[O-])c3)n2)cc(OC)c1OC	none (no result: RE007 growth inh, NS1 function inh, SARS PLpro yeast-1, LmPK inh)
CN(Cc1ccon1)C(=O)CC1C(=O)NCCN1Cc1ccccc1C(F)(F)F (configuration not stated)	Sm TGR inh inconclusive
CC(C)NC(=O)CN1C(=O)NC(CCc2ccccc2)C1=O (configuration not stated)	SARS PLpro yeast-1 3.5µM | SARS PLpro yeast-2 inactive
COc1cccc(/C=N/NC(=O)c2cc(-c3cccn3C)n[nH]2)c1O	SARS PLpro yeast-1 7.1µM | SARS PLpro yeast-2 inconclusive
CN(C)c1ccc(-c2nc3ccccn3c2/N=C/c2ccc(Br)cc2)cc1	RE007 growth inh inconclusive (no result: SARS PLpro yeast-1) | SARS PLpro yeast-2 inactive
CCN(c1ccccc1)S(=O)(=O)c1c(C)nc2scc(C)n2c1=O	none (no result: RE007 growth inh, NS1 function inh, SARS PLpro yeast-1, LmPK inh)
CC(C)NS(=O)(=O)c1ccc2nc(NC(=O)c3cncc(Br)c3)sc2c1	none (no result: RE007 growth inh, NS1 function inh, SARS PLpro yeast-1, LmPK inh)
Cc1ccc(C(C)C)c(OCc2ccc(C(=O)N/N=C/c3cccc(O)c3O)cc2)c1	RE007 growth inh inconclusive, SARS PLpro yeast-1 2.8µM | SARS PLpro yeast-2 inconclusive
O=C(Oc1c(Cl)cc(Cl)c2cccnc12)c1cccs1	RE007 growth inh 5.6µM, Sm TGR inh inconclusive (no result: SARS PLpro yeast-1) | SARS PLpro yeast-2 inconclusive
Cc1noc(C(=O)N2CC3(C)CC2CC(C)(C)C3)c1Cl (configuration not stated)	NS1 function inh inconclusive, SARS PLpro yeast-1 4.5µM | SARS PLpro yeast-2 inactive
Cc1ccc(C)c(-n2nnc(-c3nc(-c4ccccc4C)no3)c2C)c1	none (no result: RE007 growth inh, NS1 function inh, SARS PLpro yeast-1, LmPK inh)
COc1cccc(/C=N/Nc2ncnc(Cl)c2N)c1O	SARS PLpro yeast-1 4.5µM | SARS PLpro yeast-2 inactive
Cc1cc(C)c2nc(NNC(=O)c3ccc(S(=O)(=O)N4CCc5ccccc5C4)cc3)sc2c1	NS1 function inh inconclusive, SARS PLpro yeast-1 5.6µM | SARS PLpro yeast-2 inconclusive
O=C(CCN1CCOCC1)NC1CCCN(Cc2ccccc2F)C1 (configuration not stated)	SARS PLpro yeast-1 inconclusive | SARS PLpro yeast-2 inactive
Cc1ccccc1NC(=O)CSc1cn(CC(=O)N2CCCCCC2)c2ccccc12	none (no result: RE007 growth inh, NS1 function inh, SARS PLpro yeast-1, LmPK inh)
CCOC(=O)N1CCN(C(=O)CCS(=O)(=O)c2cc3c(cc2Cl)NC(=O)CO3)CC1	SARS PLpro yeast-1 inconclusive | SARS PLpro yeast-2 inactive
O=C(O)CCCC/C=C(\c1ccccc1)c1cccnc1	none (no result: RE007 growth inh, NS1 function inh, Sm TGR inh, SARS PLpro yeast-1, LmPK inh)
COc1cccc(/C=N/NC(=O)C(=O)N/N=C/c2cccc(OC)c2O)c1O	SARS PLpro yeast-1 inconclusive | SARS PLpro yeast-2 active
CCOC(=O)c1c(-c2ccc(OC)cc2)csc1/N=C/C1=C(O)CCCC1=O	SARS PLpro yeast-1 inconclusive | SARS PLpro yeast-2 inactive

Bioassay records: PubChem BioAssay, National Center for Advancing Translational Sciences (NCATS)
